Calls of active or inactive are those of the source. Unless noted, no rule for the calls is given here.
What was measured:
[1] = system: Wnt5a (protein binding on small-molecule microarray); experiment: small molecules binding Wnt5a protein – biophysical, small-molecule microarray, 635/667 nm fluorescence, primary screen (AID 1142); conditions: 635 nm fluorescence, higher = more signal;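 also: fluorescence read at 667 nm with signal to noise per printed feature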
[2] = ATP-based viability of Huh7 replicon cells – cell-based, CellTiter-Glo luminescence, basal, 48 h, cytotoxicity control for HCV replication inhibitor project, primary screen (AID 1143); conditions: higher = more signal, called active from +8 up or from −8 down;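 also: Huh7 hepatoma cells carrying a hepatitis C replication reporter with no stimulus; test concentration not given here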
[3] = Pseudomonas biofilm growth suppression – PAO1 strain, BacTiter-Glo luminescence, LB-PBS, primary screen (AID 1144); conditions: P. aeruginosa PAO1 biofilm, 12 h, higher = more signal
[4] = basal CRE-LacZ reporter activity in PC12 – cell-based, unstimulated, primary screen (AID 1145); conditions: no forskolin, luminescence, 4.5 h, higher = more signal, called active from +8 up or from −8 down
[5] = forskolin-driven CRE-LacZ activity in PC12 – cell-based, CRE-LacZ reporter, forskolin-stimulated, primary screen (AID 1146); conditions: luminescence, 4.5 h, higher = more signal, called active from +8 up or from −8 down;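 also: PC12 cells with 6xCRE LacZ reporter stimulated by forskolin 10 µM; beta-galactosidase reporter signal reflecting CREB driven transcription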
[6] = molecular target: Streptavidin (Streptomyces avidinii) (UniProt P22629); experiment: compounds binding control protein streptavidin – biophysical, small-molecule microarray, 635/667 nm fluorescence, artefact control for SMM compound annotation, primary screen (AID 1147); conditions: higher = more signal;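 also: signal reflects streptavidin binding to arrayed compounds as a control protein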
[7] = probe aInhba binding on compound microarray – biochemical, small-molecule microarray, 635/667 nm fluorescence, primary screen (AID 1148); conditions: higher = more signal;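 also: score merges 667nm spot fluorescence with signal-to-noise for antibody binding to printed compounds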
[8] = molecular target: Torsin-1A (Homo sapiens) (UniProt O14656); experiment: TOR1A wild-type binding on microarray – cell lysate, small-molecule microarray, lysate, 635/667 nm, primary screen (AID 1149); conditions: COS7 hTOR1A-WT lysate, 635 nm fluorescence, higher = more signal
[9] = molecular target: Torsin-1A (Homo sapiens) (UniProt O14656); experiment: torsin A mutant lysate binding on microarrays – cell lysate, small-molecule microarray, COS7 lysate, 635/667 nm fluorescence, primary screen (AID 1150); conditions: COS7 hTOR1A mutant lysate, 635 nm fluorescence, higher = more signal;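 also: score pools 667 nm emission and signal to noise measuring lysate protein binding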
[10] = system: Sonic hedgehog protein (Shh); experiment: Sonic hedgehog microarray binding compounds – biochemical, small-molecule microarray, 635/667 nm fluorescence, primary screen (AID 1151); conditions: 635 nm fluorescence, higher = more signal;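 also: Shh protein binding to compounds spotted on small-molecule microarray slides; score combines spot fluorescence intensity with signal-to-noise across triplicate slides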
[11] = optical density shifts of acrAB sulA E. coli – strain DRC41, OD650, 48 h, E. coli filamentation inducer project, primary screen (AID 1152); conditions: higher = more signal, called active from +8 up or from −8 down;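 also: E. coli MC1000 strain DRC41 lacking acrAB efflux pump and sulA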
[12] = probe aLefty1 binding on compound microarray – biochemical, small-molecule microarray, 635/667 nm fluorescence, primary screen (AID 1153); conditions: higher = more signal;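 also: score merges spot fluorescence with signal-to-noise ratio from the scanned slide images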
[13] = plasmodial surface anion channel blockers, osmotic lysis – cell-based, P. falciparum Indochina, OD700, 1 h, primary screen (AID 1154); conditions: P. falciparum Indochina infected RBC osmotic lysis, higher = more signal, called active from +8 up or from −8 down
[14] = plasmodial surface anion channel blockers, osmotic lysis – cell-based, P. falciparum Indochina, OD700, 2 h, primary screen (AID 1155);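 also: lysis reports solute entry through the parasite surface anion channel PSAC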; conditions: P. falciparum Indochina infected erythrocytes, higher = more signal, called active from +8 up or from −8 down
[15] = changes in parasitized red cell lysis, either direction – P. falciparum Indochina, OD700, 3 h, PSAC antagonist project, primary screen (AID 1156); conditions: P. falciparum-infected erythrocytes, osmotic lysis, higher = more signal, called active from +8 up or from −8 down
[16] = plasmodial surface anion channel blockers, osmotic lysis – cell-based, P. falciparum Indochina, OD700, 18 h, primary screen (AID 1157); conditions: P. falciparum Indochina infected erythrocytes, osmotic lysis OD700, 18 h; higher = more signal, called active from +8 up or from −8 down
[17] = S6 kinase pathway phospho-S6 level changes – cell-based, A549, cytoblot, luminescence, serum-stimulated, primary screen (AID 1158); conditions: 5 h, higher = more signal;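 also: serum-stimulated A549 lung adenocarcinoma cells; signal is phosphorylated S6 detected by cytoblot immunostaining with HRP secondary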
[18] = molecular target: NADPH oxidase 2 (Homo sapiens) (UniProt P04839); experiment: compounds shifting NOX2 Amplex Red fluorescence – cell-based, HEK293-NOX2, PMA-stimulated, NOX inhibitor project, primary screen (AID 1159); conditions: 45 min, higher = more signal, called active from +8 up or from −8 down; also: test concentration not given here
[19] = molecular target: NADPH oxidase 4 (Homo sapiens) (UniProt Q9NPH5); experiment: compounds shifting NOX4 Amplex Red fluorescence – cell-based, HEK293-NOX4, tetracycline-induced, NOX inhibitor project, primary screen (AID 1160); conditions: HEK293-NOX4, Amplex Red H2O2 fluorescence, 45 min; higher = more signal, called active from +8 up or from −8 down
[20] = molecular target: NADPH oxidase 5 (Homo sapiens) (UniProt Q96PH1); experiment: compounds shifting NOX5 Amplex Red fluorescence – cell-based, HEK293-NOX5, NOX inhibitor project, primary screen (AID 1161); conditions: HEK293-NOX5, ionomycin, 45 min, higher = more signal
NADPH oxidase 5 (Homo sapiens), sequence (Q96PH1 whole entry, looked up): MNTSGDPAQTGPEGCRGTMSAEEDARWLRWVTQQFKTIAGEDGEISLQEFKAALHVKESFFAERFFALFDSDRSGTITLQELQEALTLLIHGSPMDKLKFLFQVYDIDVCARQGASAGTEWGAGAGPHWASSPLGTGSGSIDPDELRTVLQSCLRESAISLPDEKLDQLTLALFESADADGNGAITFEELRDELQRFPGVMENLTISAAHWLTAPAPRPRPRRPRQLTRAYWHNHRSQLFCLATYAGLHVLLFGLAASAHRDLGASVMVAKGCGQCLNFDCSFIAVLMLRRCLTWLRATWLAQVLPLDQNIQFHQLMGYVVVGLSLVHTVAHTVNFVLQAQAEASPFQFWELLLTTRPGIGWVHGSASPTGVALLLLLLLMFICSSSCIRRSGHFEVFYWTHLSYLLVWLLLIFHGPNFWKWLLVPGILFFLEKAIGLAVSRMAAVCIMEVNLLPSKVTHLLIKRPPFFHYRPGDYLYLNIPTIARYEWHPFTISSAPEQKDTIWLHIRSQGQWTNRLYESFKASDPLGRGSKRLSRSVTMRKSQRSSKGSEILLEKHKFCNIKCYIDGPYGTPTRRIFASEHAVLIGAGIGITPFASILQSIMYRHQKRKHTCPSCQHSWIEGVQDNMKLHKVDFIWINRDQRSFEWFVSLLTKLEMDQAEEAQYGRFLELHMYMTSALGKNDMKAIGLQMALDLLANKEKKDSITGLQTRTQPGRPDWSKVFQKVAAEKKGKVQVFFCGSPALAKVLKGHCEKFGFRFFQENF

NADPH oxidase 4 (Homo sapiens), sequence (Q9NPH5 whole entry, looked up): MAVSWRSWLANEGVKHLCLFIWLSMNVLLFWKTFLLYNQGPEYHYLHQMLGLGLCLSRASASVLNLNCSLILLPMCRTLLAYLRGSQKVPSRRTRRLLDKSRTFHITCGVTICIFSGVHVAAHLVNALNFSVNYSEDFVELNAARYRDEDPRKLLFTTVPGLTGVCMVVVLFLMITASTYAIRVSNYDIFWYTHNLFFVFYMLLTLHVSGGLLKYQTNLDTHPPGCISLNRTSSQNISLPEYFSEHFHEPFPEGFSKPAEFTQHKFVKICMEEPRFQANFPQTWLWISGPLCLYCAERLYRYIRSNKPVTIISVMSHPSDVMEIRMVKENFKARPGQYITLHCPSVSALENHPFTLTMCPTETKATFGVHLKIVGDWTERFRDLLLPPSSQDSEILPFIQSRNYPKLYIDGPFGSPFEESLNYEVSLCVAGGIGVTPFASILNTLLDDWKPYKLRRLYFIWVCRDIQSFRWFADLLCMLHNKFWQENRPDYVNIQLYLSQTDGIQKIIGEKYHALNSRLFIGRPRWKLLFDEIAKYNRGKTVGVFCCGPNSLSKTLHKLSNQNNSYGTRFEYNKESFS
NADPH oxidase 2 (Homo sapiens), sequence (P04839 whole entry, looked up): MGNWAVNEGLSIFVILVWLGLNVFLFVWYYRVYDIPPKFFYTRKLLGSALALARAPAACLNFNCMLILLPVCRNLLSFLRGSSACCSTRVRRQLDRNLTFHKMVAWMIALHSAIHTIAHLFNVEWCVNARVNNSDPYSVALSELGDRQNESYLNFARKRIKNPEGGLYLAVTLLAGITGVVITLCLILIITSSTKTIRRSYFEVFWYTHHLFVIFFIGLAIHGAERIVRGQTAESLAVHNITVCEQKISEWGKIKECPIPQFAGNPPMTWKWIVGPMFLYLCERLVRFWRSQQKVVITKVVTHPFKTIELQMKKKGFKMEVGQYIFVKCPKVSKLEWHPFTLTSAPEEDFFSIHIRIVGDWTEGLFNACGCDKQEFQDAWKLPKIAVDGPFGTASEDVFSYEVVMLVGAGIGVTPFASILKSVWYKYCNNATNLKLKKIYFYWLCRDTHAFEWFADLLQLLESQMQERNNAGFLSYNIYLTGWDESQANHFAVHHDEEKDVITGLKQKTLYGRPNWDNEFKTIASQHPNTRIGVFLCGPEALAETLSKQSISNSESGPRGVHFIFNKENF
Torsin-1A (Homo sapiens), sequence (O14656 whole entry, looked up): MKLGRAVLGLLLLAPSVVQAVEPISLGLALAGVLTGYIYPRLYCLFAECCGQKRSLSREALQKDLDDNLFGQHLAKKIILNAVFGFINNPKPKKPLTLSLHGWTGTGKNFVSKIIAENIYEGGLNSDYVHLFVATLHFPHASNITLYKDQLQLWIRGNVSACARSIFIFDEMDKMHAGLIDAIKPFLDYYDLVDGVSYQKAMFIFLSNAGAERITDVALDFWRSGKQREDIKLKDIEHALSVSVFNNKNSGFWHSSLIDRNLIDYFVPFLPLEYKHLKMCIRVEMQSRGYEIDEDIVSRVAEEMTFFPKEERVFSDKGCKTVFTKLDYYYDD
Streptavidin (Streptomyces avidinii), sequence (P22629 whole entry, looked up): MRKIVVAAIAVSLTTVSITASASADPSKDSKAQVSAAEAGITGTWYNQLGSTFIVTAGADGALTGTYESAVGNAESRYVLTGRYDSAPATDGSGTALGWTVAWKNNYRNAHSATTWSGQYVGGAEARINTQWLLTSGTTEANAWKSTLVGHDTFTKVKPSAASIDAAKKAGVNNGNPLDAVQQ

In the case of CCCNC(=O)[C@@]1(Sc2ccc(C)cc2)CC(=O)N(C2CCCCC2)[C@@H]1c1ccc(CO)cc1I, the composite z-score [1] is reported as 0.108, the z-score [2] is reported as -2.76 (inactive) and the z-score [3] is reported as 0.687 (inactive). The z-score [4] was 0.272 (inactive), the z-score [5] was 1.38 (inactive) and the composite z-score [6] was 0.133. The composite z-score [7] was -0.198, the composite z-score [8] was 0.0272 and the composite z-score [9] was 0.197. For the same compound, the composite z-score [10] was -0.158, the z-score [11] was -0.629 (inactive) and the composite z-score [12] was -0.525. For the same compound, the z-score [13] was 4.93 (inactive), the z-score [14] was 0.465 (inactive) and the z-score [15] was 0.0133 (inactive). The z-score [16] was 0.376 (inactive), the z-score [17] was -0.328 and the z-score [18] was 0.82 (inactive). For the same compound, the z-score [19] was 0.142 (inactive) and the z-score [20] was 1.61.

With CCc1cccc(NC(=O)O[C@H]2[C@H](OC(=O)Nc3ccccc3)[C@H](OC(=O)Nc3ccccc3)[C@@H](OC)O[C@@H]2CO)c1 the composite z-score [1] was 0.428, the z-score [2] was -6.02 (inactive) and the z-score [3] was -0.0223 (inactive). The z-score [4] was 1.03 (inactive), the z-score [5] was -1.2 (inactive) and the composite z-score [6] was 1.03. For the same compound, the composite z-score [7] was 0.212, the composite z-score [8] was -0.417 and the composite z-score [9] was 0.778. For the same compound, the composite z-score [10] was 0.0653, the z-score [11] was -1.42 (inactive) and the composite z-score [12] was 0.253. The z-score [13] was 10.1 (active), the z-score [14] was 3.34 (inactive) and the z-score [15] was -1.53 (inactive). The z-score [16] was 1.92 (inactive), the z-score [17] was 0.213 and the z-score [18] was -1.12 (inactive). The z-score [19] was -0.593 (inactive) and the z-score [20] was -1.3.

For CCOC(=O)C[C@H]1[C@H](OC(=O)c2ccc(-c3ccccc3)cc2)[C@@H](NC(=O)Cc2ccc(OC)cc2)c2cc(OCCCO)ccc2N1C(=O)Cc1ccc(OC)cc1, the composite z-score [1] was -0.0129, the z-score [2] was 0.247 (inactive) and the z-score [3] was 0.00724 (inactive). For the same compound, the z-score [4] was 0.773 (inactive), the z-score [5] was -0.834 (inactive) and the composite z-score [6] was -0.0417. The composite z-score [7] was -0.128, the composite z-score [8] was -0.305 and the composite z-score [9] was 0.0922. The composite z-score [10] was -0.259, the z-score [11] was 1.07 (inactive) and the composite z-score [12] was -0.0348. The z-score [13] was 4.29 (inactive), the z-score [14] was 0.4 (inactive) and the z-score [15] was 0.222 (inactive). For the same compound, the z-score [16] was 0.211 (inactive), the z-score [17] was 0.911 and the z-score [18] was 0.818 (inactive). The z-score [19] was -0.868 (inactive) and the z-score [20] was 1.52.

For CN1C(=O)C2C(C1=O)C1C=C(CCCO)C2C(c2cccs2)N1Cc1cc2c(cc1Br)OCO2 (stereo not given), the composite z-score [1] was 0.418, the z-score [2] was -1.8 (inactive) and the z-score [3] was 0.482 (inactive). For the same compound, the z-score [4] was -0.374 (inactive), the z-score [5] was -0.101 (inactive) and the composite z-score [6] was 2.27. The composite z-score [7] was 0.233, the composite z-score [8] was 1.5 and the composite z-score [9] was 1.95. The composite z-score [10] was 0.162, the z-score [11] was -0.139 (inactive) and the composite z-score [12] was -0.0587. The z-score [13] was 25.1 (active), the z-score [14] was 15.9 (active) and the z-score [15] was 0.0521 (inactive). The z-score [16] was 1.58 (inactive), the z-score [17] was 0.791 and the z-score [18] was 0.196 (inactive). For the same compound, the z-score [19] was 0.0713 (inactive) and the z-score [20] was 0.741.

With O=C1OCCC=C[C@H]2OC34C=CCN(c5ccc(Cl)cc5)C(=O)[C@H]3N(CCCCCCO)C(=O)[C@@H]4C12 (stereo not given in full) the composite z-score [1] was -0.365, the z-score [2] was -0.352 (inactive) and the z-score [3] was 0.358 (inactive). The z-score [4] was 0.0645 (inactive), the z-score [5] was -1.34 (inactive) and the composite z-score [6] was -0.985. It also gave a composite z-score [7] of 0.0333, a composite z-score [8] of 0.132 and a composite z-score [9] of -0.175. The composite z-score [10] was -0.341, the z-score [11] was 1.96 (inactive) and the composite z-score [12] was -0.0292. For the same compound, the z-score [13] was 0.769 (inactive), the z-score [14] was 0.138 (inactive) and the z-score [15] was 1.13 (inactive). For the same compound, the z-score [16] was 0.255 (inactive), the z-score [17] was 0.551 and the z-score [18] was 1.47 (inactive). For the same compound, the z-score [19] was 0.036 (inactive) and the z-score [20] was 2.61.

With CC(C)C[C@@H]1NC(=O)[C@@]23C(=O)N[C@@H](Cc4ccccc4)C2[C@H](C)[C@@]2(C)O[C@H]2C3/C=C/C/C=C\CNC(=O)[C@@H](C)NC1=O (stereo not given in full) the composite z-score [1] was -0.336, the z-score [2] was -0.611 (inactive) and the z-score [3] was -0.944 (inactive). The z-score [4] was 0.662 (inactive), the z-score [5] was -0.268 (inactive) and the composite z-score [6] was -0.823. The composite z-score [7] was -0.348, the composite z-score [8] was 0.056 and the composite z-score [9] was -0.196. For the same compound, the composite z-score [10] was 1.29, the z-score [11] was 0.767 (inactive) and the composite z-score [12] was -0.444. For the same compound, the z-score [13] was 0.961 (inactive), the z-score [14] was -1.13 (inactive) and the z-score [15] was -0.826 (inactive). The z-score [16] was -0.967 (inactive), the z-score [17] was 0.338 and the z-score [18] was 0.848 (inactive). The z-score [19] was 1.65 (inactive) and the z-score [20] was 0.953.

For C=C(COC)/C(=C/C[C@@H](OC(=O)c1ccncc1)c1ccccc1OCCO)c1cc(C(=O)OC)ccc1OC, the composite z-score [1] was -0.146, the z-score [2] was -1.88 (inactive) and the z-score [3] was 0.454 (inactive). For the same compound, the z-score [4] was 14.7 (active), the z-score [5] was 3.84 (inactive) and the composite z-score [6] was -0.409. The composite z-score [7] was -0.0762, the composite z-score [8] was 0.758 and the composite z-score [9] was -0.103. For the same compound, the composite z-score [10] was 0.249, the z-score [11] was 0.132 (inactive) and the composite z-score [12] was -0.0654. For the same compound, the z-score [13] was 23.5 (active), the z-score [14] was 6 (inactive) and the z-score [15] was 1.74 (inactive). For the same compound, the z-score [16] was 1.02 (inactive), the z-score [17] was 0.171 and the z-score [18] was -0.97 (inactive). The z-score [19] was -1.4 (inactive) and the z-score [20] was -2.07.

With Cc1ccc(S[C@]2(C(=O)NC(C)C)CC(=O)N(Cc3ccccc3Cl)[C@@H]2c2ccc(CO)cc2)cc1 the composite z-score [1] was -0.323, the z-score [2] was -2.67 (inactive) and the z-score [3] was -0.141 (inactive). For the same compound, the z-score [4] was -0.295 (inactive), the z-score [5] was 0.506 (inactive) and the composite z-score [6] was -1.03. For the same compound, the composite z-score [7] was -0.149, the composite z-score [8] was -2.93 and the composite z-score [9] was -1.86. For the same compound, the composite z-score [10] was -0.761, the z-score [11] was -1.03 (inactive) and the composite z-score [12] was 0.0509. For the same compound, the z-score [13] was 3.11 (inactive), the z-score [14] was 0.0285 (inactive) and the z-score [15] was 1.5 (inactive). The z-score [16] was 0.253 (inactive), the z-score [17] was -0.026 and the z-score [18] was -0.984 (inactive). For the same compound, the z-score [19] was -1.19 (inactive) and the z-score [20] was -0.486.

For O=C(N1CCOCC1)[C@@]1(CCS(=O)(=O)c2ccccc2)N=C(c2ccc(OCCCO)cc2)O[C@H]1c1ccccc1, the composite z-score [1] was 0.465, the z-score [2] was -1.48 (inactive) and the z-score [3] was 0.201 (inactive). The z-score [4] was 0.0127 (inactive), the z-score [5] was -0.0526 (inactive) and the composite z-score [6] was 2.39. For the same compound, the composite z-score [7] was 0.3, the composite z-score [8] was 0.411 and the composite z-score [9] was 0.767. The composite z-score [10] was -0.514, the z-score [11] was 0.276 (inactive) and the composite z-score [12] was 0.446. For the same compound, the z-score [13] was 30.2 (active), the z-score [14] was 27.8 (active) and the z-score [15] was 0.265 (inactive). The z-score [16] was 5.34 (inactive), the z-score [17] was -0.679 and the z-score [18] was 0.386 (inactive). For the same compound, the z-score [19] was 1.75 (inactive) and the z-score [20] was 1.97.
